# Screening data (PubChem)
# In the library only some 9% were active in any assay of this set; here they are far more common.
# ALDH1A1 block: qHTS Assay for Inhibitors of Aldehyde Dehydrogenase 1 (ALDH1A1). Potency, µM (series often up to 75.3 µM), inactives show at the top dose activity, negative = inhibition, usual class: inhibitors. AID 1030, 2008. Purified ALDH1A1, NADH fluorescence, propionaldehyde substrate. 7.3% of 220,000 active; active means well fitted inhibition curve with a large enough effect, not every such curve was filed as active; inconclusive means small, poorly fitted or top-dose-only effect, or another doubt; inactive means no such curve, though single readings can be large or run the other way;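 further: plate controls were no enzyme wells and a reference inhibitor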
# Target sequence (P00352 whole entry, looked up): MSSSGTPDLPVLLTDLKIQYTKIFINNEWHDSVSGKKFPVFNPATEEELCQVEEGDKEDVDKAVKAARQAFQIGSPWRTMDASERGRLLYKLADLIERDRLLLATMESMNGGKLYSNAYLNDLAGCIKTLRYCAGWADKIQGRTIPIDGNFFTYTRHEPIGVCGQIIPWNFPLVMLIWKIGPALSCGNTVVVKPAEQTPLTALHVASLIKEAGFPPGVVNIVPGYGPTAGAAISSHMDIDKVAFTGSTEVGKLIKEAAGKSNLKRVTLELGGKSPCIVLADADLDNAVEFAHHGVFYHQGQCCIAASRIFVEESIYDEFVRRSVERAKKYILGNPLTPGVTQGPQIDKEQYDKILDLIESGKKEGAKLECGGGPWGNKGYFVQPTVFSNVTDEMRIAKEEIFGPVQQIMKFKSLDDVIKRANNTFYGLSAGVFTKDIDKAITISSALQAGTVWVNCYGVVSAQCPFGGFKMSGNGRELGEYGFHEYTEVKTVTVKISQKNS
# Luc counter: Counterscreen for Luciferase (Kinase-Glo TM) Inhibition; Kinase-Glo luciferase, ATP luminescence, 8 min; Potency, µM (series often up to 38.3 µM), without a hit: top-dose activity change, negative = inhibition, hits mostly inhibitors; 0.28% of 200,000 active; further: nearly all actives have a fitted effect of over 60% in size
#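 Kinase-Glo luciferase light output from ATP and luciferin was measured with 10 uM ATP, within the enzyme's linear range. Buffer: 50 mM imidazole pH 7.2, 50 mM KCl, 7 mM MgCl2, 0.01% Tween 20, 0.05% BSA; luminescence read after 8 min at ambient temperature.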
# LMNA splice mod: qHTS Assay for Modulators of Lamin A Splicing. Potency, µM (doses to about 46.1 µM), for the others: at the top dose ratio change, negative = inhibition, actives largely listed as inhibitors. 0.01% of 200,000 active. AID 1487, 2009. HeLa LMNA splicing GFP/RFP minigene ratio, 48 h; active means well fitted inhibition curve with a large enough effect in the signal ratio, with a control signal flat, not every such curve was filed as active; inconclusive means small, poorly fitted or top-dose-only effect, or effect the other way, or a change in a side signal; the % refers to the signal ratio
#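 S3 HeLa cells stably expressing lamin A-EGFP splicing minigene plus DsRed2, 600 cells/well, 48 h compound exposure at 37C. Laser-scanning cytometry; analysed as GFP (500-530 nm)/RFP (575-640 nm) total intensity ratio; 0.5% DMSO vehicle.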
# IMPase Li cell: qHTS Assay for Identifying the Cell-Membrane Permeable IMPase Inhibitors: Potentiation with Lithium; Potency, µM (doses to about 59.4 µM), inactives show at the highest dose activity, negative = IMPase inhibition, actives largely listed as inhibitors; 0.35% of 210,000 active; AID 1457, 2008; CHO-M1 cells, IP1 TR-FRET (IP-One), carbachol + lithium;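 further: IP1 builds up when IMPase is blocked and the TR-FRET signal falls; plate controls were basal vehicle for no effect and high inhibitor control for full effect; nearly all actives have a fitted effect of over 50% in size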
#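 Readout is a homogeneous TR-FRET IP1 immunoassay (Ex 320, Em 665 and 620), where raised cytosolic IP1 lowers signal. Cells were CHO-M1 treated 30 min at 37C with test compounds plus a little lithium; AC50 values came from Hill-equation fitting.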
# HPGD inh: qHTS Assay for Inhibitors of HPGD (15-Hydroxyprostaglandin Dehydrogenase); 15-hydroxyprostaglandin dehydrogenase [NAD(+)] (Homo sapiens), P15428; purified HPGD, NADH fluorescence kinetic, PGE2 substrate; Potency, µM, inactives show at the highest dose activity change, negative = inhibition, usual class: inhibitors; 4.3% of 150,000 active; active means well fitted inhibition curve with a large enough effect, not every such curve was filed as active; inconclusive means small, poorly fitted or top-dose-only effect, or another doubt; inactive means no such curve, though single readings can be large or run the other way
#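 20 nM HPGD preincubated 15 min at room temperature with compound in 50 mM Tris-HCl pH 8, 0.01% Tween 20. Started with 1 mM NAD+ and 30 uM prostaglandin E2; NADH fluorescence (360/450 nm) read 5 times over 30-s intervals, last minus first.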
# Starred values were filed as active, the others as inactive; ? = inconclusive; nt = no result shown; [ ] = dose if it differs, or a comment. Unless noted, the call rests on the fitted dose curve; in most records, active means well fitted curve in the direction sought with a large enough effect; inconclusive means small, poorly fitted or top-dose-only effect, or another doubt; inactive means no such curve, though single readings can be large; an effect the other way counts as inactive or inconclusive. Unless noted, on the % scale 0 is the no-effect control and ±100 the full control effect; potency means the concentration at half of the fitted maximal effect.
SMILES,ALDH1A1 block,Luc counter,LMNA splice mod,IMPase Li cell,HPGD inh
CCOC(=O)C1(Cc2ccc(OC)cc2)CCN(C(=O)CCc2cccnc2)CC1,-6%,2%,-2%[46 µM],12%,nt
Cc1cc(C)c(O)c(N)c1,25µM*,-5%,?,14%,nt
C=CCN(c1ccc(Cl)cc1)S(=O)(=O)c1cccc(C(=O)O)c1,0%,-1%,-6%[46 µM],0%,nt
COc1cccc(NC(=O)CSc2ncnc3c2cnn3Cc2ccccc2)c1,?,-3%,-2%,15%[38.3 µM],-29%
O=C(/C=C/c1ccccc1Cl)NCc1cccs1,?,-3%,-9%,8%,14µM*
Cc1ccc2nc(N3C(=O)C(O)=C(C(=O)c4ccco4)C3c3cccs3)sc2c1 (centres undefined),?,0%,1%,?,14µM*
S=c1[nH]nc(-c2ccccn2)n1/N=C/c1c(Cl)cccc1Cl,18µM*,nt,nt,nt,nt
Cc1sc2nc3c(C(=O)N4CCN(c5ccccn5)CC4)cccn3c(=O)c2c1C,-3%,-1%,2%,-9%[38.3 µM],?
Cc1ccc(C(=O)NCCc2ccc(S(=O)(=O)N3CCCC3)cc2)cc1,?,-1%,12%[46 µM],5%,nt
CCSc1nnc(-c2ccc(Cl)cc2Cl)o1,?,-9%,5%,-7%[38.3 µM],14µM*
COc1cc(/C=N/NC(=O)c2ccc(CSc3nncn3C)cc2)cc(OC)c1O,?,1%,2%[46 µM],20%,nt
Cc1ccc(/C=C(/C#N)C(=O)NC(C)c2ccccc2)o1 (centres undefined),14µM*,3%,2%,-2%,-20%
CS(=O)(=O)N1CCN(c2ccccc2NC(=O)c2cccs2)CC1,10µM*,-2%,5%,17%[38.3 µM],-10%
O=S(=O)(c1ccc(Br)cc1)c1cnc2ccccc2n1,-1%,-4%,?,4%,nt
CC(=O)Nc1ccc2c(c1)ncn2C,35µM*,-3%,-2%,5%,6%
COC(=O)c1sccc1NC(=O)C1C2C=CC(O2)C1C(=O)O (centres undefined),1%,6%,-5%,-4%[38.3 µM],1%
COc1cc2cc(CN(CCc3ccccc3C)C(=S)NCCCN(C)C)c(=O)[nH]c2cc1OC,?,2%,-2%,-1%,?
CCCC[n+]1c(-c2ccc(Cl)cc2Cl)csc1Nc1ccccc1,11%,1%,-20%,12%,0%
Cc1nn(-c2ccccc2)c2sc(C(=O)N(CC(=O)NC(C)(C)C)Cc3ccco3)cc12,25µM*,2%,-22%,22%,-28%
Cc1nc(-n2nc(C)c(Cc3ccccc3Cl)c2C)sc1C(=O)Nc1ccccc1F,nt,nt,5%[46 µM],nt,nt
COc1ccc2c(c1OC)C(=O)N1N=C(c3ccc(-c4ccccc4)cc3)CC21 (centres undefined),?,0%,nt,6%,nt
Nc1ccc(OCc2ccco2)cc1,-6%,0%,?,-8%,nt
O=C(O)CCC(=O)N1CCN(c2cccc(Cl)c2)CC1,28µM*,3%,12%,24%[38.3 µM],-6%
O=C(NCc1ccco1)C(c1ccc(F)cc1)N(C(=O)Cc1cccs1)c1cccnc1 (centres undefined),-9%,-3%,nt,15%,nt
CCC1(C)CC2(CCCN(CCC(=O)c3ccccc3)C2)CCO1 (centres undefined),0.71µM*,4%,-33%[9.22 µM],15%,nt
O=C(N/N=C/c1ccsc1)c1ccc2ccccc2n1,-10%,-9%,2%[46 µM],4%,nt
CCN(CC)CC#CCC(C)(c1ccccc1)c1ccccc1,5%,0%,12%,38%[38.3 µM],-11%
c1cc(CNC2C3CC4CC(C3)CC2C4)ccn1 (centres undefined),3%,-3%,?,10%,nt
